# ClpP mod = qHTS Assay for Activators of ClpP | purified B. subtilis ClpP, FRET peptide cleavage, 20 min | 1.9% of 340,000 active | Potency, µM (titrated, usually from 57.5 µM), for the others: top-dose activity change, negative = active | ATP-dependent Clp protease proteolytic subunit (Bacillus subtilis (strain 168)), P80244; active means well fitted falling curve with a large enough effect; inconclusive means small, poorly fitted or top-dose-only effect; inactive means no such curve, though single readings can be large or run the other way; further: potency means the concentration at half of the fitted maximal effect; the source files actives as falling curves though it sought activators and does not explain the sign; nearly all actives have a fitted effect of over 65% in size
#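 Purified B. subtilis ClpP, 10 microg/mL final in Tris/HCl pH8 with KCl, BSA, glycerol and Tween-20, cleaved an Abz/nitrotyrosine-quenched decapeptide. Fluorescence (ex 320, em 430) was read at 0 and 20 min at room temperature. Delta was normalized to 5.8 microM ADEP and DMSO/no-enzyme controls.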
# DRD3 agonist = D3 dopamine receptor (human) agonism; D3R DiscoveRx beta-arrestin cells, luminescence, 90 min; 0.58% of 410,000 active; max activation, %; in the data active means max activation above about 30%; further: 0% is about no effect
#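 Agonist mode: compounds and dopamine controls were applied to plated cells for 90 min at 37 degrees C after an overnight attachment at 1500 cells/well. Luminescent read-out followed 30 - 60 minutes at room temperature with DiscoveRx detection reagent.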
# DRD3 antagonist = antagonists of human D3 dopamine receptor | D3R cells, DiscoveRx beta-arrestin luminescence, antagonist mode; active compounds read low | max response, negative = inhibition, % | P35462 | 2.5% of 360,000 active; in the data active means max response below about -50%; inconclusive means no clear call, values can overlap the other calls; further: on the % scale 0 is the no-effect control and ±100 the full control effect
#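 Cells expressing the human receptor were seeded at 1500 cells/well, incubated overnight at 37 degrees C in 5% CO2, then exposed to library compounds with dopamine controls for 90 minutes at 37 degrees C before luminescent detection.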
# HEK293 tox = cytotoxicity counter-screen for GLP-1 receptor inverse agonists. Potency, µM (series often up to 38.3 µM), without a hit: at the highest dose activity change, negative = inhibition, most hits filed as inhibitors. HEK293 cAMP-luciferase reporter cells, luminescence, 24 h. AID 624418. 0.13% of 410,000 active;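 further: loss of luciferase light is scored as toxicity; potency means the concentration at half of the fitted maximal effect; on the % scale 0 is the no-effect control and ±100 the full control effect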
#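 1536-well qHTS counterscreen of the MLSMR; 200 cells/uL, 12 h pre-incubation, 23 nL cpd, 24 h at 37 deg C 5% CO2, luciferase detection reagent, 12 min RT, luminescence. Inhibition = undesired.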
# GLP1R ag = agonists of human GLP-1 receptor; P43220; HEK293 GLP-1R CRE-luciferase, luminescence, 4-6 h; cells express a hypersensitive GLP-1R form; Potency, µM (titrated, usually from 45.6 µM), inactives show at the top dose activation, actives largely listed as activators; 0.007% of 380,000 active; AID 624172; further: potency means the concentration at half of the fitted maximal effect; % of control where 0% means no effect
# GLP-1R inv ag = GLP-1 receptor (human) inverse agonism; P43220; HEK293 GLP-1R CRE-luciferase, luminescence, 24 h; GLP-1R form is constitutively active; Potency, µM (series often up to 38.3 µM), for inactives: top-dose activity change, negative = inhibition, usual class: inhibitors; 1.6% of 410,000 active; further: potency means the concentration at half of the fitted maximal effect; on the % scale 0 is the no-effect control and ±100 the full control effect; nearly all actives have a fitted effect of over 55% in size
#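 HEK293 cells stably co-expressing a cAMP-responsive luciferase reporter and constitutively active GLP-1R were seeded, incubated 12 h, then exposed to compounds for 24 h at 37 C. Luminescence was read 12 min after detection reagent; inverse agonists lower signal.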
# * marks the source's active call; other numbers are inactive results; ? = inconclusive; . = not tested or not shown. Only some compounds are listed: those with a hit (about 5.7% of all), similar ones and a draw of the others. Unless noted, the call rests on the fitted dose curve; in most records, active means well fitted curve in the direction sought with a large enough effect; inconclusive means small, poorly fitted or top-dose-only effect, or another doubt; inactive means no such curve, though single readings can be large; an effect the other way counts as inactive or inconclusive.
SMILES,ClpP mod,DRD3 agonist,DRD3 antagonist,HEK293 tox,GLP1R ag,GLP-1R inv ag
O=C(Nc1cccc(Cl)c1Cl)c1csc([C@H]2C[C@H](O)[C@@H](CO)O2)n1,-5%,7,9,5%,11%,13%
CCn1c(=O)n(-c2ccc3c(c2)OCO3)c2nc(-c3ccc(C(C)C)cc3)nc(C(N)=O)c21,-28%,3,.,1%,-1%,-11%
CCCSc1ccc(-c2nn(-c3ccccc3)cc2/C=C(/C#N)C(=O)NCCCOC)cc1,10%,-10,3,-1%,2%,5%
O=C(NCCCN1CCOCC1)c1ccccc1N1C(=O)[C@@H]2Cc3c([nH]c4ccccc34)C(c3ccc(F)cc3)N2C1=O (stereo not given in full),-4%,33*,16,-4%,-4%,?
CCCOc1ccc(F)cc1-c1cc(C(=O)NC2CCCCC2)[nH]n1,-4%,-19,-102*,-10%,5%,?
COc1ccc(-c2nc(C#N)c(NCCc3ccccc3)o2)cc1,32µM*,-2,-16,-23%,19%,6%
CCOC(=O)c1sc(NS(=O)(=O)c2ccc(NC(C)=O)cc2)nc1C,0%,-7,11,-10%,-8%,-5%
COc1ccc(C2CC(=O)Oc3c(C(CCN4CCCC(C)C4)c4ccc(N(C)C)cc4)c(OC)cc(OC)c32)cc1 (stereo not given),-1%,-30,6,?,6%,9%
O=C1c2ccccc2-c2onc3ccc(Oc4ccccc4)c1c23,1%,-9,-116*,?,1%,?
CCC(=O)N1CCN(c2ccc(NC(=O)c3ccc(C#N)cc3F)cc2Cl)CC1,.,17,6,-2%,11%,6%
CCCCN(CCCC)S(=O)(=O)c1ccc(C(=O)Nc2nnc(CSC)o2)cc1,-1%,0,-113*,-13%,-8%,-29%
COc1ccc(C(=O)NCCS(=O)(=O)NC2CCCC2)cc1,7%,-18,-11,5%,5%,12%
CCOc1ccc2c(c1)c(=O)c(C(=O)c1ccccc1)cn2Cc1ccccc1F,0%,7,.,2%,.,6%
C(=N\n1cnnc1)/c1nc2ccccc2[nH]1,16µM*,-4,-8,0%,-9%,0%
CCOC(=O)c1c(NC(=O)CSc2nnc3c(n2)[nH]c2ccc(F)cc23)sc(C(C)=O)c1C,-3%,0,-4,-22%,1%,0%
NC(=O)c1ccccc1NC(=O)COc1ccc(Cl)cc1,-8%,3,-2,-20%,5%,-15%
COC(=O)c1cc2oc3ccccc3c2n1Cc1ccc(C)cc1,5%,5,.,4%,.,13%
CC(C)(C)[C@@H]1COC(=O)[C@H](Cc2ccc(F)cc2)CC/C=C\C[C@H](CC(=O)N(CCO)Cc2ccccc2)C(=O)N1,0%,4,-14,?,-4%,?
CCOc1ccc(-n2c(=O)c3c4c(sc3n(CC(=O)NC(C)CC)c2=O)CCC4)cc1 (stereo not given),1%,-4,.,3%,.,5%
CN(C)C(CNC(=O)c1ccc(C(=O)c2ccccc2)cc1)c1ccccc1 (stereo not given),.,-19,-57*,-2%,7%,?
Cc1nn(C)c2c1c(-c1ccccc1)cc(=O)n2Cc1ccccc1C#N,?,2,.,10%,.,-4%
Clc1ccc(-n2ncc3c(NC4CCCC4)ncnc32)cc1,?,-16,.,-23%,.,?
CN(C)S(=O)(=O)c1ccc(Cl)c(NC(=O)COC(=O)c2cc(-c3ccccc3)nc3ccccc23)c1,0%,36*,3,2%,6%,-19%
O=C(N/N=C/c1ccccc1OC(=O)c1ccc2c(c1)OCO2)c1cccc(F)c1,0%,-7,-13,?,0%,10µM*
COc1ccccc1N(CC(N)=O)S(=O)(=O)c1ccc(C)cc1,0%,9,-76*,0%,5%,-2%
SMILES,ClpP mod,DRD3 agonist,DRD3 antagonist,HEK293 tox,GLP1R ag,GLP-1R inv ag
COc1ccccc1N1CCN(C2CCN(S(=O)(=O)c3ccc(C)cc3)CC2)CC1,.,-39,-70*,11%,4%,?
Cc1ccc(NCc2nnc(SCC(=O)NCc3ccco3)n2CC2CCCO2)cc1Cl (stereo not given),0%,3,-15,-19%,-5%,?
Cc1cccc(CNC(=O)c2cnc3c(-c4cccc(C)c4)c(C)nn3c2C)c1,-1%,0,.,5%,.,-5%
CCCCN(C)Cc1cc(=O)oc2cc3c(cc12)CCCC3,14µM*,-47,-91*,-8%,6%,?
CCN1C(=O)[C@H]2[C@@H](c3ccc(C)cc3)N3C(=O)N(c4ccc(OC)cc4)C(=O)[C@@]3(CC)[C@H]2C1=O,1%,46*,0,0%,3%,2%
C[C@H](OC(=O)N1CCN(C(c2ccccc2)c2ccccc2)CC1)[C@@H]1O[C@@]2(C)CCC[C@H]1O2,-3%,-7,-18,33%,16%,10µM*
O=c1c(Cl)c(Cl)cnn1Cc1ccccc1Cl,0%,-2,?,?,-5%,?
Cn1cc(-c2coc3c(C(=O)NCc4ccco4)cccc23)cn1,-2%,0,6,-11%,19%,18%
CCOC(=O)c1sc2nc(NC(=O)C(C)(C)C)sc2c1C,5%,34*,33,-27%,-1%,?
Cc1cc(C)c(C)c(OCC(=O)N2CCN(c3ccccn3)CC2)c1,?,-1,-17,0%,9%,?
CC(=O)c1ccc(NC(=O)c2cnn3c2NC(=C2CC2)C=C3C(F)F)cc1,-5%,.,.,.,.,.
Cc1cccc(NS(=O)(=O)c2ccc3oc(=O)c4ncn(C)c4c3c2)c1C,0%,42*,.,?,.,19%
CN(C)CCCOC(=O)N1c2ccccc2C=Cc2ccccc21,-3%,-2,-61*,-15%,7%,?
C[C@H](OC(=O)NCc1ccc(C(F)(F)F)cc1)[C@@H]1O[C@@]2(C)CCC[C@@H]1O2,0%,7,-11,1%,-2%,?
Cc1c(Cl)c(-c2n[nH]c(=S)n2Cc2ccco2)nn1C,-1%,-1,-54*,3%,-1%,3%
Brc1ccc(-c2nnc(-c3ccccc3)c(N3CCSCC3)n2)cc1,2%,-8,-7,3%,-27%,8.9µM*
Cc1cccc(N(CC(N)=O)C2SC(=O)N(Cc3cccc(C(=O)O)c3)C2=O)c1 (stereo not given),-1%,6,.,12%,.,-5%
COc1cccc(NC(=O)CCN2CCN(c3ccccc3F)CC2)c1,-2%,39*,?,-8%,0%,?
Cc1ccc(S(=O)(=O)NCCc2csc(-c3cccc(F)c3)n2)cc1,-19%,-23,.,0%,.,-27%
Cc1ccc(-c2c(CN3CCN(c4cccc(C)c4)C(C)C3)csc2C)cc1 (stereo not given),-9%,-4,.,-13%,.,-29%
O=C(c1cc2cc(F)ccc2[nH]1)N1CCN(c2cccc(Cl)c2)CC1,4%,-9,-5,0%,-4%,-7%
Cc1ccc(-n2c(C)c(C)c3c(NCCN(C)C)ncnc32)cc1,-7%,4,10,-2%,-3%,10µM*
